Screens from PubChem BioAssay.
This is a sample that favours compounds with a hit; in the whole collection about 17% have one here.
HepG2 tox – kills HepG2 cells in TGF-b inhibitor counter-screen | HepG2 CAGA-GFP viability, ATP luminescence, 18 h | Potency, µM (titrated, usually from 46.1 µM), without a hit: top-dose activity change, negative = cytotoxicity, hits mostly cytotoxic | 0.76% of 410,000 active | AID 588856
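CellTiter-Glo luminescence gave cytotoxicity after 18 hours at 37 degrees C. The cells were HepG2 CAGA-GFP in 1% FBS DMEM, stimulated with 500 pg/mL TGF-beta after compound addition. %Activity was normalised to no-cell wells (complete cell-killing) and DMSO (no toxicity), and curves were fitted and classified.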
TGFb inhibitor – TGF-b pathway inhibition; Potency, µM (doses to about 46.1 µM), for inactives: top-dose activity, negative = inhibition, most hits filed as inhibitors; AID 588855; HepG2 CAGA-GFP TGF-b/SMAD3 reporter, GFP fluorescence, 18 h; TGF-beta stimulated, 500 pg/mL final; 1.2% of 410,000 active; further: on the % scale 0 is the no-effect control and ±100 the full control effect; nearly all actives have a fitted effect of over 65% in size
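Cell-based qHTS in HEPG2 carrying a CAGA-GFP Smad reporter; compounds added before 500 pg/mL final TGF-beta, 18 h incubation at 37 degrees C, GFP fluorescence quantified per cell by imaging cytometry.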
DT40 TDP1 CPT – growth inhibition of DT40 Tdp1-/-;hTDP1 cells with camptothecin (screen for TDP1 inhibitors); AID 686979; 12% of 420,000 active; Potency, µM (highest dose often 46.2 µM), inactives show at the top dose activity change, negative = growth inhibition, actives largely listed as inhibitors; chicken DT40 Tdp1-/-;hTDP1 cells + 20 nM CPT, ATP luminescence, 48 h; further: on the % scale 0 is the no-effect control and ±100 the full control effect; nearly all actives have a fitted effect of over 55% in size
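Chicken DT40 Tdp1-/- cells complemented with human TDP1, 400 cells/well, exposed to compounds plus 20 nM camptothecin for at least 48 h at 37 C; viability read as ATP content by CellTiter-Glo luminescence.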
DT40 TDP1 no CPT – qHTS for Inhibitors of human tyrosyl-DNA phosphodiesterase 1 (TDP1): qHTS in cells in absence of CPT. DT40 Tdp1-/- hTDP1 cells, no CPT, ATP luminescence, 48 h. Potency, µM (top dose mostly 46.2 µM), for inactives: top-dose activity change, negative = growth inhibition, hits mostly inhibitors. 15% of 420,000 active; further: on the % scale 0 is the no-effect control and ±100 the full control effect; nearly all actives have a fitted effect of over 55% in size
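Camptothecin absent (DMSO only). Human TDP1-complemented DT40 knockout cells, 400 cells/well, 37 °C for minimum 48 hr; ATP measured via CellTiter-Glo, 30 min dark incubation, luminescence.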
ATXN2 expr inh – reduces ATXN2 reporter expression in HEK-293 cells; HEK-293 ATXN2-luciferase reporter, luminescence, 24 h; Potency, µM (series often up to 57 µM), for inactives: at the top dose activity change, negative = inhibition, hits mostly inhibitors; 0.72% of 360,000 active; further: on the % scale 0 is the no-effect control and ±100 the full control effect; nearly all actives have a fitted effect of over 55% in size
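qHTS (up to 57 uM final) was run with 24 h compound exposure of reporter cells at 37 °C. Each well was multiplexed: SteadyGlo luminescence measured ATXN2-luciferase expression after a fluorogenic Gly-Phe-AFC viability readout (25 uM final).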
S2 tox – cell viability loss in ATXN counter-screen | AID 651635 | Potency, µM (top dose mostly 56.7 µM), most hits filed as cytotoxic | 0.49% of 400,000 active | S2 cells (HEK-293 line with an ATXN2-luciferase reporter) viability, CellTiter-Fluor protease fluorescence, 24 h; further: nearly all actives have a fitted effect of over 40% in size
* = called active by the depositor; ! = repeats disagree; [ ] = dose if it differs, or a comment. The call rests on the fitted dose curve; in most records, active means well fitted curve in the direction sought with a large enough effect; inconclusive means small, poorly fitted or top-dose-only effect, or another doubt; inactive means no such curve, though single readings can be large; an effect the other way counts as inactive or inconclusive. Potency means the concentration at half of the fitted maximal effect.

Results for CCCCOc1ccc(CN2CCN(CCO)CC2)cc1 ?
HepG2 tox: -28%; TGFb inhibitor: -12%; DT40 TDP1 CPT: -28%; DT40 TDP1 no CPT: -27%; ATXN2 expr inh: 6%; S2 tox: inactive

What do the screens show for `COc1cc(C(=O)OC2C[C@H]3CC[C@@H](C2)N3C)ccc1O` (some centres not stated)?
HepG2 tox: -16%; TGFb inhibitor: -12%; DT40 TDP1 CPT: 33%; DT40 TDP1 no CPT: 2%; ATXN2 expr inh: -23%; S2 tox: inactive

What do the screens show for `C[C@@H]1CN([C@H](C)CO)C(=O)c2cc(NC(=O)Nc3ccc(C(F)(F)F)cc3)ccc2O[C@H]1CN(C)S(=O)(=O)c1cccs1`?
HepG2 tox: 5%; TGFb inhibitor: inconclusive; DT40 TDP1 CPT: inconclusive; DT40 TDP1 no CPT: inconclusive; ATXN2 expr inh: -30%; S2 tox: inconclusive

What do the screens show for `O=C(Cc1ccccc1)OCCN1CCCCC1`?
HepG2 tox: 2%; TGFb inhibitor: inconclusive; DT40 TDP1 CPT: -14%; DT40 TDP1 no CPT: -3%; ATXN2 expr inh: 6%; S2 tox: inactive

What do the screens show for `C[N+]1(C)C2CC(OC(=O)[C@H](CO)c3ccccc3)CC1C1OC12` (some centres not stated)?
HepG2 tox: 7%; TGFb inhibitor: 10%; DT40 TDP1 CPT: -9%; DT40 TDP1 no CPT: -1%; ATXN2 expr inh: 5%; S2 tox: inactive

How did CCOc1ccc(-n2c(O)c(N=Nc3ccc([N+](=O)[O-])cc3)c(=O)[nH]c2=O)cc1 do in these assays?
HepG2 tox: -9%; TGFb inhibitor: -20%; DT40 TDP1 CPT: inconclusive; DT40 TDP1 no CPT: inconclusive; S2 tox: inactive

How did C=C(C)[C@@H]1CC[C@]2(C(=O)O)CC[C@]3(C)[C@H](CC[C@@H]4[C@@]5(C)CC[C@H](O)C(C)(C)[C@@H]5CC[C@]43C)[C@@H]12 do in these assays?
HepG2 tox: -9%; TGFb inhibitor: -8%; DT40 TDP1 CPT: 5.8µM*; DT40 TDP1 no CPT: 3.7µM*; ATXN2 expr inh: 2%; S2 tox: inactive

What do the screens show for `COc1cc(CNC(=O)CCCC/C=C\C(C)C)ccc1O`?
DT40 TDP1 CPT: inconclusive; DT40 TDP1 no CPT: inconclusive; S2 tox: inactive

Results for CCC(=NCc1cccnc1)c1c(O)n(C2CCCCC2)c(=O)[nH]c1=O ?
HepG2 tox: -14%; TGFb inhibitor: -3%; DT40 TDP1 CPT: inconclusive; DT40 TDP1 no CPT: inconclusive; ATXN2 expr inh: -16%; S2 tox: inactive

Results for Cc1oc(-c2ccccc2)nc1CN1C(=O)CN=C(c2ccccc2)c2ccccc21 ?
HepG2 tox: 3%; TGFb inhibitor: -10%; DT40 TDP1 CPT: 18µM*; DT40 TDP1 no CPT: inconclusive; ATXN2 expr inh: 2%; S2 tox: inactive

Results for COC(=O)[C@]1(C)N[C@H](CN(C)S(=O)(=O)c2ccc(-c3ccccc3)cc2)[C@@H]2C(=O)N(Cc3ccccc3)C(=O)[C@@H]21 ?
HepG2 tox: -1%; TGFb inhibitor: 0%; DT40 TDP1 CPT: inconclusive; DT40 TDP1 no CPT: inconclusive; ATXN2 expr inh: -2%; S2 tox: inactive

Results for C[C@@H]1CC2=CC(=O)CC[C@@H]2[C@H]2CC[C@@]3(C)[C@@H](CC[C@]3(C)O)[C@@H]21 ?
ATXN2 expr inh: -10%; S2 tox: inactive

Results for Cc1ccc(S(=O)(=O)c2nc(-c3ccccc3Cl)oc2N(C)C2CCN(C)CC2)cc1 ?
HepG2 tox: 11µM*; TGFb inhibitor: inconclusive; DT40 TDP1 CPT: inconclusive; DT40 TDP1 no CPT: inconclusive; ATXN2 expr inh: -33%; S2 tox: inconclusive

Results for COC(=NC1CCCC1)C(O)c1c[nH]c2ccccc12 (configuration not stated) ?
HepG2 tox: -19%; TGFb inhibitor: -33%; DT40 TDP1 CPT: inconclusive; DT40 TDP1 no CPT: -25%; ATXN2 expr inh: 0%; S2 tox: inactive

What do the screens show for `CCN(C[C@H]1N[C@@](C)(C(=O)OC)[C@H]2C(=O)N(Cc3ccccc3)C(=O)[C@@H]12)S(=O)(=O)c1ccc(C(C)(C)C)cc1`?
HepG2 tox: -5%; TGFb inhibitor: inconclusive; DT40 TDP1 CPT: 21µM*; DT40 TDP1 no CPT: 23µM*; ATXN2 expr inh: -24%; S2 tox: inactive

How did C[N+](C)(C)CC1CCCC1=O (configuration not stated) do in these assays?
HepG2 tox: 2%; TGFb inhibitor: -15%; DT40 TDP1 CPT: -1%; DT40 TDP1 no CPT: -14%; ATXN2 expr inh: 7%; S2 tox: inactive

Results for O=c1[nH]c2ccccc2n1C1CCN(C(c2ccccc2OC(F)(F)F)c2nnnn2Cc2ccccc2)CC1 (configuration not stated) ?
HepG2 tox: -39%; TGFb inhibitor: 11µM*; DT40 TDP1 CPT: 10µM*; DT40 TDP1 no CPT: 10µM*; ATXN2 expr inh: 18µM*; S2 tox: 10µM*

Results for Cc1ccccc1-n1c(/C=C/c2ccc(N(C)C)cc2)nc2ccccc2c1=O ?
HepG2 tox: -8%; TGFb inhibitor: 273%; DT40 TDP1 CPT: 16µM*; DT40 TDP1 no CPT: 13µM*

What do the screens show for `COc1cccc(C2(C#N)CCN(C)CC2)c1`?
HepG2 tox: 0%; TGFb inhibitor: -7%; DT40 TDP1 CPT: 8%; DT40 TDP1 no CPT: 13%; S2 tox: inactive

What do the screens show for `CC1CCOC(=O)C=CC=CC(=O)OC2CC3OC4C5OC5(C)C(O)CC4(COC(=O)C1O)C2(C)C31CO1` (configuration not stated)?
HepG2 tox: 11%; TGFb inhibitor: 0.28µM*; DT40 TDP1 CPT: 0.15µM*; DT40 TDP1 no CPT: 0.15µM*; ATXN2 expr inh: 0.27µM*; S2 tox: 0.27µM*

What do the screens show for `CCCCCc1cc(O)c2c(c1)OC(C)(C)[C@@H]1CCC(C)=C[C@@H]21`?
DT40 TDP1 CPT: 21µM*; DT40 TDP1 no CPT: inconclusive

Results for CN1CSC(=S)N(C)C1 ?
HepG2 tox: -59%; TGFb inhibitor: inconclusive; DT40 TDP1 CPT: 6.5µM*; DT40 TDP1 no CPT: 4.6µM*; ATXN2 expr inh: -18%; S2 tox: inactive

Results for CC12CC3CC(C)(C1)CC(N)(C3)C2 ?
HepG2 tox: -17%; TGFb inhibitor: -7%; DT40 TDP1 CPT: -35%; DT40 TDP1 no CPT: inconclusive; ATXN2 expr inh: -11%; S2 tox: inactive

Results for CN1CCN(c2ccc([N+](=O)[O-])c(N/N=C3\CN4CCC3CC4)c2)CC1 ?
HepG2 tox: -22%; TGFb inhibitor: 8%; DT40 TDP1 CPT: 2%; DT40 TDP1 no CPT: -3%; ATXN2 expr inh: -7%; S2 tox: 10µM*

What do the screens show for `c1ccc(CN2CCC3(CCNCC3)CC2)cc1`?
DT40 TDP1 CPT: 4.6µM*; DT40 TDP1 no CPT: 3.3µM*

Results for CC[C@H](CO)Nc1nc(NCc2ccccc2)c2ncn(C(C)C)c2n1 ?
DT40 TDP1 CPT: 25µM*; DT40 TDP1 no CPT: 22µM*!; ATXN2 expr inh: 24µM*

How did Cc1nc2ccc(Nc3nc4cc(S(=O)(=O)N5CCOCC5)ccc4o3)cc2s1 do in these assays?
HepG2 tox: 2%; TGFb inhibitor: -5%; DT40 TDP1 CPT: 16µM*; DT40 TDP1 no CPT: 18µM*; ATXN2 expr inh: 3%; S2 tox: inactive
